Consider 6 compounds from PubChem BioAssay (Tox21).

Structures are written as SMILES. “And” between values parts separate entries of the source, which are not always exact repeats. Equal entries are not always repeated. Inconclusive results are not listed. Where a structure was tested more than once in an assay, its records may differ in their call. The source made the active and inactive calls. Unless noted, calls come from the whole dose curve; as a rule, active = well fitted curve in the direction sought with a large enough effect in the repeat runs; inconclusive = weak or mixed curves; inactive = no such curve, though single readings can be large; an effect the other way counts as inactive or inconclusive.

The nature of assay [1]: qHTS assay for small molecule agonists of the p53 signaling pathway (AID 651631; calls by dose curve; note: nearly all actives have a fitted effect of over 15% in size; note: potency is the fitted concentration of half-maximal effect). The gist of the method:
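HCT-116 cells carrying a stable p53 response element–beta-lactamase reporter were plated, rested 5 h at 37 °C, then exposed to compound in DMSO for 16 h at 37 °C; reporter activity was read as FRET substrate fluorescence after 2 h at room temperature.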

A short description of assay [2]: qHTS assay for small molecules that induce genotoxicity in human embryonic kidney cells expressing luciferase-tagged ATAD5 (AID 651632). Note: nearly all actives have a fitted effect of over 15% in size. Note: potency is the fitted concentration of half-maximal effect. The gist of the method: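 Genotoxicity read-out via ATAD5-luciferase: HEK293T cells, 16 hr compound incubation at 37C, Amplite detection.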
In general terms: Quantitative high-throughput screening tests each substance at several concentrations.

The nature of assay [3]: qHTS assay for small molecule agonists of the p53 signaling pathway - cell viability (AID 651633; calls by dose curve; note: nearly all actives have a fitted effect of over 30% in size; note: potency is the fitted concentration of half-maximal effect). The gist of the method: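 p53RE-bla cells were treated with compound for 16 hours at 37 C. Cytotoxicity was then measured as CellTiter-Glo luminescence after 30 min at room temperature.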
Assay [4] can be described thus: qHTS assay for small molecules that induce genotoxicity in human embryonic kidney cells expressing luciferase-tagged ATAD5 - cell viability (AID 651634; calls by dose curve; note: nearly all actives have a fitted effect of over 25% in size; note: potency is the fitted concentration of half-maximal effect). The gist of the method: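 Live-cell protease activity (CellTiter-Fluor, fluorescence) indicates viability. HEK293T cells with luciferase-tagged ATAD5; 15.5 hr compound treatment at 37C.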
Assay [5] in a line: qHTS assay to test for compound auto fluorescence at 590 nm (red) in HepG2 cells (AID 720674). The gist of the method: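 Seeding: 2,000 HepG2 cells/well, MEM/10% FBS, overnight 37 C. Dosing: compound vs DMSO. Incubation: 1 hr, 37 C, 5% CO2. Read: fluorescence 540 ex/590 em, Rose Bengal sodium as red reference.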
The nature of assay [6]: qHTS assay to test for compound auto fluorescence at 460 nm (blue) in HEK293 cells (AID 720678). The essentials: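 Intrinsic compound fluorescence is recorded in live HEK293 cultures after overnight incubation at 37C, 5% CO2, using excitation 405 nm and emission 460 nm. Values are referenced to triamterene.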
The nature of assay [7]: qHTS assay to test for compound auto fluorescence at 590 nm (red) in HEK293 cells (AID 720679). The gist of the method: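 Red autofluorescence, HEK293 cells: 2,000 cells/well; attach 4-5 hr 37C; add 23 nL cpd or DMSO; incubate o/n 37C 5% CO2; read Ex540/Em590; Rose Bengal sodium reference.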
Assay [8] can be described thus: qHTS assay to test for compound auto fluorescence at 535 nm (green) in HEK293 cells (AID 720680).
The nature of assay [9]: qHTS assay to test for compound auto fluorescence at 460 nm (blue) in HEK293 cell free culture (AID 720681). The essentials:
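Compounds were added to cell-free DMEM with 10% FBS and fluorescence read directly. The blue channel used 405 nm excitation and 460 nm emission, with triamterene as the reference fluorophore.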

Assay [10] can be described thus: qHTS assay to test for compound auto fluorescence at 535 nm (green) in HEK293 cell free culture (AID 720682). The gist of the method:
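Read-out: 485/535 nm fluorescence intensity, calibrated against fluorescein. Medium only (DMEM + 10% FBS, no cells); test compound or DMSO vehicle added by pintool before plate reading.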

A short description of assay [11]: qHTS assay to test for compound auto fluorescence at 590 nm (red) in HEK293 cell free culture (AID 720683). The gist of the method:
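Cell-free wells of DMEM with 10% FBS received compound, and intrinsic fluorescence was read at excitation/emission 540/590 nm. Values expressed as equivalence to Rose Bengal sodium.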

A short description of assay [12]: qHTS assay to test for compound auto fluorescence at 590 nm (red) in HepG2 cell free culture (AID 720684). The gist of the method: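 Compounds are added to culture medium (MEM, 10% FBS) lacking cells, then fluorescence is read at excitation 540 nm, emission 590 nm, with Rose Bengal sodium as the equivalency standard.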
Assay [13] in a line: qHTS assay to test for compound auto fluorescence at 460 nm (blue) in HepG2 cell free culture (AID 720685). The essentials: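 Compound (23 nL) or DMSO pinned into cell-free MEM with 10% FBS; blue fluorescence read at 405/460 nm excitation/emission, expressed as auto-fluorescence equivalency to triamterene.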
The nature of assay [14]: qHTS assay to test for compound auto fluorescence at 535 nm (green) in HepG2 cell free culture (AID 720686).
Assay [15] in a line: qHTS assay to test for compound auto fluorescence at 460 nm (blue) in HepG2 cells (AID 720687). The essentials:
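HepG2 cells in MEM with 10% FBS, attached overnight at 37 C, were exposed to compound or DMSO for 1 hr at 37 C, 5% CO2. Blue fluorescence was read at 405/460 nm, with triamterene as reference fluorophore.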

Assay [16] in a line: qHTS assay for small molecule disruptors of the mitochondrial membrane potential - cell viability (AID 720634; calls by dose curve; note: nearly all actives have a fitted effect of over 20% in size; note: potency is the fitted concentration of half-maximal effect). The gist of the method: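 Human hepatoma HepG2 cells were treated for 1 hr with test chemicals, then given m-MPI dye and CellTiter-Glo. Cell viability reflects luminescence proportional to cellular ATP.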
Assay [17] is described as follows: qHTS assay for small molecule disruptors of the mitochondrial membrane potential (AID 720635). Note: potency is the fitted concentration of half-maximal effect. The gist of the method:
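HepG2 cells exposed to compound 1 hr at 37C, then Mito-MPS dye 30 min. Ratio read of aggregate (540/590 nm) versus monomer (490/535 nm) fluorescence.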

In assay [18] the target is Glucocorticoid receptor (Homo sapiens) (UniProt P04150). Kind of assay: qHTS assay to identify small molecule antagonists of the glucocorticoid receptor (GR) signaling pathway (AID 720692; active = well fitted inhibition curve with a large enough effect in the signal ratio in the repeat runs, not every such curve was filed as active; the % refers to the signal ratio; note: potency is the fitted concentration of half-maximal effect). The gist of the method:
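Fluorescence from cleaved LiveBLAzer B/G FRET substrate reports GRE-driven beta-lactamase in HeLa cells; compounds are tested against 5 nM dexamethasone (final) over 18 h at 37 C, substrate incubation 2 h at room temperature.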

For assay [19] the target is unchanged. Briefly: qHTS assay to identify small molecule agonists of the glucocorticoid receptor (GR) signaling pathway (AID 720691; active = well fitted activation curve with a large enough effect in the signal ratio in the repeat runs, not every such curve was filed as active; the % refers to the signal ratio). The settings on record: GR-bla HeLa, beta-lactamase reporter ratio, 18 h; activation: at 62.4 µM (top of the series). The essentials:
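Beta-lactamase reporter activity, read as fluorescence intensity, was measured in GR-bla HeLa cells exposed to compounds for 18 h at 37 C and then loaded with LiveBLAzer B/G FRET substrate for 2 h at room temperature.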

The nature of assay [20]: qHTS assay to test for compound auto fluorescence at 535 nm (green) in HepG2 cells (AID 720675).

Glucocorticoid receptor (Homo sapiens), sequence (P04150 whole entry, looked up): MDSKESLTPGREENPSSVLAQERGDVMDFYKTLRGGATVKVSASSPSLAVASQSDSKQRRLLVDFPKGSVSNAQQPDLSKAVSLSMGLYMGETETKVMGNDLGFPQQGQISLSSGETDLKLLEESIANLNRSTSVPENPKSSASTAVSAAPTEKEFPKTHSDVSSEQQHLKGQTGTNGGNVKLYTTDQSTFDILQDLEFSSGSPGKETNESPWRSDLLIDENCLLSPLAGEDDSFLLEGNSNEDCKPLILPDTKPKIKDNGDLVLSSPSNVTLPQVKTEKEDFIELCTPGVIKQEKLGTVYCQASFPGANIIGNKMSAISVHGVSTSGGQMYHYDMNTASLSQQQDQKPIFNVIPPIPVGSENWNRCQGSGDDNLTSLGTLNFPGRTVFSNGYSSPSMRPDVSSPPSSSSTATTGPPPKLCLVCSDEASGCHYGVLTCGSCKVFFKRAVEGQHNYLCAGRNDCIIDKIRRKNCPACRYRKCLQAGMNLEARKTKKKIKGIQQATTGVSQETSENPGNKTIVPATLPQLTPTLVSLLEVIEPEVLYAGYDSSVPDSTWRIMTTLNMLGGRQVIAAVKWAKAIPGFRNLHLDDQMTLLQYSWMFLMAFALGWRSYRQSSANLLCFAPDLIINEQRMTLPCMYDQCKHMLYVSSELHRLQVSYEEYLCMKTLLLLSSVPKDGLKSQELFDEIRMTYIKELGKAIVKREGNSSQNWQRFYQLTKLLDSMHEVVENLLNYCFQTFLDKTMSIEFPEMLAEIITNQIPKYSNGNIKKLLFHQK

With `C=CC(=O)OCC(CO)(COCC(COC(=O)C=C)(COC(=O)C=C)COC(=O)C=C)COC(=O)C=C`, the Potency in assay [1] was 67.8 µM (active); in assay [2], 2.4 µM (active); in assay [3] it was 2.7 µM (active); in assay [4], 7.6 µM (active). Also, the Potency result in [5], in [6], in assay [7], in [9], in assay [11] and in assay [12] was “inactive” in each case. In addition, the Potency result in [13], in [14] and in assay [15] was “inactive” throughout. For the same compound, the compound was classed as inactive in assay [8] and in assay [10].

Regarding `COC(=O)C1=C(C)NC(C)=C(C(=O)OCC(C)C)C1c1ccccc1[N+](=O)[O-]` (stereo unspecified), the Potency in [1] was 26.6 µM (active); in assay [4], 29.8 µM (active) and 48.6 µM (active); in [17] it was 11.9 µM (active) and 43.3 µM (active); in assay [18], 24.5 µM (active). Further, the Potency entry in assay [3], in [16], in assay [5], in [6], in assay [7] and in assay [9] was “inactive” each time. Further, the Potency entry in assay [11], in [12], in [13], in assay [14] and in assay [15] was “inactive” in each case. Besides, the call in [8] and in [10] was inactive.

For the compound `O=C1C=CC(=O)N1c1ccc(Cc2ccc(N3C(=O)C=CC3=O)cc2)cc1`, the Potency in [1] is 13.7 µM (active); in assay [3], 10.9 µM (active); in assay [4], 15.4 µM (active); in assay [16], 7.7 µM (active); in assay [17], 6.86 µM (active). Besides, the Potency result in assay [5], in [6], in assay [7], in assay [9], in assay [11] and in assay [12] was “inactive” in each case. The Potency result in assay [13], in [14] and in [15] was “inactive” in each case. Besides, in assay [8], the compound was classed as inactive.

In the case of `C/C=C(\C)C(=O)OCc1ccccc1`, the Potency result in assay [1], in assay [3], in assay [4], in assay [16], in [5] and in assay [6] was “inactive” throughout. For the same compound, the Potency entry in assay [7], in assay [9], in [11], in [12], in [13] and in assay [15] was “inactive” throughout. In addition, the Potency result in assay [19] is “inactive”. The outcome in assay [8] and in assay [10] was inactive.

With `O=C(OC[C@H]1O[C@@H](OC(=O)c2cc(O)c(O)c(OC(=O)c3cc(O)c(O)c(O)c3)c2)[C@H](OC(=O)c2cc(O)c(O)c(OC(=O)c3cc(O)c(O)c(O)c3)c2)[C@@H](OC(=O)c2cc(O)c(O)c(OC(=O)c3cc(O)c(O)c(O)c3)c2)[C@@H]1OC(=O)c1cc(O)c(O)c(OC(=O)c2cc(O)c(O)c(O)c2)c1)c1cc(O)c(O)c(OC(=O)c2cc(O)c(O)c(O)c2)c1`, the Potency is 2.66 µM (active) and 10.4 µM (active) in assay [1]; 5.96 µM (active) and inactive in [3]; 10.6 µM (active) and inactive in [16]; 2.37 µM (active) in [17]. The Potency result in [2], in [5], in [20], in assay [6], in assay [7] and in [9] was “inactive” each time. Besides, the Potency entry in assay [11], in assay [14], in assay [15] and in assay [18] was “inactive” each time. Further, the outcome in [8] and in assay [10] was inactive.

As to `CO[Si](CCCNc1ccccc1)(OC)OC`, the Potency result in assay [1], in assay [3], in assay [4], in assay [16], in assay [17] and in assay [5] was “inactive” each time. Moreover, the Potency entry in assay [20], in assay [6], in assay [9], in assay [11], in assay [12] and in assay [13] was “inactive” throughout. Besides, the Potency result in [14], in [15], in [19] and in assay [18] was “inactive” throughout. For the same compound, the compound was called inactive in assay [8] and in assay [10].
